This is an account of results in PubChem BioAssay (NCATS).

The nature of assay [1]: qHTS for Inhibitors of the Aldehyde Dehydrogenase Family (ALDH1A2, ALDH1A3, ALDH2, ALDH3A1) (AID 2061307). Further: nearly all actives have a fitted effect of over 50% in size. On Potency: test system not described further here; potency means the concentration at half of the fitted maximal effect. As to conditions: ALDH inhibition qHTS; series mostly up to 50.3 µM. (In qHTS, concentration-response curves come from the screen itself.)
For assay [2], the target named is Aldehyde dehydrogenase, mitochondrial (Homo sapiens) (UniProt P05091). Description: qHTS for Inhibitors of the Aldehyde Dehydrogenase Family (ALDH2) Primary screen (AID 2061308). Further: nearly all actives have a fitted effect of over 55% in size. The conditions noted are these: ALDH2 enzyme inhibition qHTS, 1536-well; series mostly up to 56 µM.
The target in assay [3] is Retinal dehydrogenase 2 (Homo sapiens) (UniProt O94788). Description: qHTS for Inhibitors of the Aldehyde Dehydrogenase Family (ALDH1A2) Confirmation screens (AID 2061314). Further: nearly all actives have a fitted effect of over 65% in size. Further: potency means the concentration at half of the fitted maximal effect. The conditions noted are these: ALDH1A2 enzyme inhibition qHTS confirmation; series mostly up to 45.9 µM.
The target of assay [4] is Retinaldehyde dehydrogenase 3 (Homo sapiens) (UniProt P47895). Description: qHTS for Inhibitors of the Aldehyde Dehydrogenase Family (ALDH1A3) Primary screen (AID 2061315). The conditions noted are these: ALDH inhibition qHTS; series mostly up to 56 µM.
For assay [5], the target named is Aldehyde dehydrogenase 1A1 (Homo sapiens) (UniProt P00352). Kind of assay: qHTS for Inhibitors of the Aldehyde Dehydrogenase Family (ALDH1A1) Confirmatory screens (AID 2061316). Further: nearly all actives have a fitted effect of over 65% in size. Further: potency means the concentration at half of the fitted maximal effect. As to conditions: ALDH inhibition qHTS; series mostly up to 47.3 µM.

Each structure is given as a SMILES string. Inconclusive results are not listed. The source made the active and inactive calls. The call rests on the fitted dose curve; in most records, active means well fitted curve in the direction sought with a large enough effect; inconclusive means small, poorly fitted or top-dose-only effect, or another doubt; inactive means no such curve, though single readings can be large; an effect the other way counts as inactive or inconclusive.

`CN(C)CCCNc1ccc(NC(=O)c2cccs2)cn1`: the Potency result in assay [1], in assay [2] and in assay [4] was “inactive” throughout. The Potency in assay [3] was 5.65 µM (active).

On to `COc1ccc(OCc2cc(C3Nc4ccccc4C(=O)N3Cc3ccccc3)ccc2OC)cc1` (stereo not given), for which the Potency in assay [1] is 5.65 µM (active). Moreover, the Potency entry in assay [2] and in assay [4] was “inactive” throughout.

`O=S(=O)(c1ccccc1)N1CCN(c2nc(-c3ccc(Br)cc3)cs2)CC1`: the Potency in assay [1] is 7.98 µM (active); in assay [5], 10.1 µM (active). The Potency entry in assay [2], in assay [3] and in assay [4] was “inactive” throughout.

Turning to `Cc1ccnc(CC(=S)N2CCN(c3cccc(C(F)(F)F)c3)CC2)c1`, the Potency in assay [1] was 10 µM (active); in assay [3], 12.7 µM (active); in assay [5] it was 10.1 µM (active). Further, the Potency result in assay [2] and in assay [4] was “inactive” in each case.

In the case of `O=C(Nc1nc(-c2ccccc2)cs1)c1ccncc1NS(=O)(=O)c1ccccc1Cl`, in assay [1], the Potency was 22.5 µM (active). The Potency entry in assay [2] and in assay [4] was “inactive” in each case.

As for `Cc1ccc(N[S+](=O)([O-])c2cc3c(cc2Cl)NC(=O)CO3)cc1Br`, the Potency in assay [1] was 10.1 µM (active); in assay [3] it was 14.2 µM (active). Moreover, the Potency entry in assay [2] and in assay [4] was “inactive” in each case.

`FC(F)(F)c1ccc(-c2ccc(CNc3nc(-c4ccccc4C(F)(F)F)nc4ccccc34)cc2)cn1`: the Potency was 8.91 µM (active) in assay [1], 25.2 µM (active) in assay [3] and 7.98 µM (active) in assay [5]. The Potency entry in assay [2] and in assay [4] was “inactive” throughout.

With `O=C(c1cccs1)c1nonc1C(=O)c1cccs1`, the Potency result in assay [1], in assay [2] and in assay [4] was “inactive” in each case.

Regarding `FC(F)Oc1ccc(C2=Nn3c(nnc3-c3ccccc3C(F)(F)F)SC2)cc1OCC1CC1`, the Potency in assay [1] was 2.83 µM (active); in assay [3], 17.9 µM (active). The Potency entry in assay [2], in assay [4] and in assay [5] was “inactive” in each case.

Turning to `COc1ccc(C2Nc3ccccc3C(=O)N2Cc2ccc(CNC(=O)CO)cc2)cc1COc1ccc(NC(C)=O)cc1` (stereo not given), the Potency in assay [1] was 4.49 µM (active); in assay [3] it was 12.7 µM (active). In addition, the Potency result in assay [2] and in assay [4] was “inactive” in each case.

As for `Cc1cc(-c2nnc3n2CCCC3)c(C)n1-c1ccccc1`, the Potency entry in assay [1], in assay [2], in assay [3] and in assay [4] was “inactive” each time. Moreover, the Potency in assay [5] is 11.3 µM (active).

For `COc1ccc(C2Nc3ccccc3C(=O)N2Cc2ccccn2)cc1COc1ccc(NC(C)=O)cc1` (stereo not given), the Potency in assay [1] is 6.31 µM (active). For the same molecule, the Potency result in assay [2] and in assay [4] was “inactive” throughout.

As to `COc1ccc(C2=Nn3c(nnc3-c3cccc(OC)c3OC)SC2)c(OC)c1`, the Potency in assay [1] is 2 µM (active). For the same molecule, the Potency result in assay [2], in assay [3], in assay [4] and in assay [5] was “inactive” in each case.

With `COc1ccc(S(=O)(=O)N2CCN(S(=O)(=O)c3ccc4c(c3)OCCO4)CC2)cc1`, the Potency result in assay [1], in assay [2] and in assay [4] was “inactive” in each case.

On to `COc1ccc(-c2nc3ccccc3c(=O)n2Cc2ccco2)cc1COc1ccc(NC(C)=O)cc1`, for which the Potency was 20.1 µM (active) in assay [1] and 12.7 µM (active) in assay [3]. Further, the Potency entry in assay [2] and in assay [4] was “inactive” in each case.

With `Cc1cc(-c2nnc3n2CCCCC3)c(C)n1-c1ccc(Cl)c(Cl)c1`, the Potency entry in assay [1], in assay [2] and in assay [4] was “inactive” throughout. For the same molecule, the Potency in assay [3] was 20.1 µM (active); in assay [5] it was 14.2 µM (active).

Consider `CCOC(=O)c1ccc(-n2cccc2/C=C2\NC(=O)NC2=O)cc1`, for which the Potency result in assay [1], in assay [2] and in assay [4] was “inactive” throughout.

For `N#Cc1nc(Nc2ccc3ccccc3c2)nc(NC2CCCC2)n1`, the Potency entry in assay [1], in assay [2] and in assay [4] was “inactive” throughout. For the same molecule, the Potency in assay [3] is 22.5 µM (active).

Regarding `O=C(CN1C(=O)N/C(=C\c2cn(-c3cccc(C(=O)O)c3)cn2)C1=O)Nc1ccccc1Cl`, the Potency result in assay [1], in assay [2], in assay [3], in assay [4] and in assay [5] was “inactive” throughout.

As to `O=C(Nc1cncc(Cc2ccccc2)c1)c1ccc(-c2cccc([N+](=O)[O-])c2)o1`, the Potency in assay [1] is 1.27 µM (active); in assay [3], 12.7 µM (active); in assay [5], 3.18 µM (active). Besides, the Potency entry in assay [2] and in assay [4] was “inactive” in each case.

Regarding `N#Cc1nc(Nc2ccccc2)nc(NC2CCCCC2)n1`, the Potency in assay [1] is 0.708 µM (active). Further, the Potency entry in assay [2], in assay [3] and in assay [4] was “inactive” each time.

Take `Cc1cc(NC(=O)c2ccc(NC(=O)Cc3ccc(Cl)c(Cl)c3)cc2)no1`: the Potency entry in assay [1], in assay [2] and in assay [4] was “inactive” throughout.

Consider `O=C([C@H](Cc1ccc(O[S+](=O)([O-])c2cccnc2)cc1)N[S+](=O)([O-])c1ccccn1)N1CCN(c2ccccc2)CC1`, for which the Potency in assay [1] is 15.8 µM (active); in assay [3], 7.98 µM (active); in assay [5], 5.04 µM (active). For the same molecule, the Potency entry in assay [2] and in assay [4] was “inactive” throughout.

Turning to `COc1cc2ncnc(N(C)Cc3csc(C)n3)c2cc1-c1ccc2c(c1)OCO2`, the Potency result in assay [1], in assay [2], in assay [3] and in assay [4] was “inactive” in each case.

For the molecule `CC(C)(C)OC(=O)NCCOCCOCCOCCn1ncc2c1CCCC2NC(=O)c1ccccn1` (stereo not given), the Potency entry in assay [1], in assay [2] and in assay [4] was “inactive” throughout.

As for `CN(CC(=O)O)c1ncnc2ccc(-c3ccc4c(c3)OCO4)cc12`, the Potency result in assay [1], in assay [2] and in assay [4] was “inactive” in each case.

Consider `COc1ccc(C2=Nn3c(nnc3-c3ccc(OC)cc3)SC2)cc1`, for which the Potency in assay [1] was 7.98 µM (active). Moreover, the Potency result in assay [2], in assay [3], in assay [4] and in assay [5] was “inactive” in each case.

In the case of `O=C(Nc1nc(-c2ccccc2)cs1)c1ccncc1NS(=O)(=O)c1ccc2ccccc2c1`, the Potency in assay [1] is 2.51 µM (active); in assay [3], 7.12 µM (active); in assay [5] it was 8.96 µM (active). For the same molecule, the Potency entry in assay [2] and in assay [4] was “inactive” each time.
